AmpC detergent = blocks E. coli AmpC beta-lactamase in detergent assay. Potency, µM (top dose mostly 114 µM), inactives show top-dose activity change, negative = inhibition, hits mostly inhibitors. AmpC hydrolysis of nitrocefin, absorbance 480 nm, 0.01% Triton. 0.041% of 370,000 active. P00811;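 note: 0% = no-compound wells and -100% = no-enzyme wells; nearly all actives have a fitted effect of over 25% in size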
Target sequence (P00811 whole entry, looked up): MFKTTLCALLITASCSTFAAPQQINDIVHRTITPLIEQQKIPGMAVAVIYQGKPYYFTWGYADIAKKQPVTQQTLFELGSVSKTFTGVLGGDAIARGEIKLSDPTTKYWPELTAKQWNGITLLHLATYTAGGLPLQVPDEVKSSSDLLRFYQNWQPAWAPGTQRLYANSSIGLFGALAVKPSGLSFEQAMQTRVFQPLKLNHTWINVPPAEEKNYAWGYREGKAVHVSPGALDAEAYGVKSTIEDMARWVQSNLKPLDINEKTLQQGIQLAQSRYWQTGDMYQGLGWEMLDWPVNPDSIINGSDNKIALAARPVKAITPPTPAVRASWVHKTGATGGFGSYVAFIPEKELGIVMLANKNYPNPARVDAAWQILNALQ
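AmpC (5.3 nM in the dispensed reagent) in 20 mM phosphate pH 7.0 with 0.01% (detergent screen) or 0.0001% Triton X-100 was preincubated with compounds for 15 min at room temperature. Nitrocefin was then added from an 800 uM solution, and hydrolysis was followed at 480 nm.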
AmpC no deterg = inhibitors of E. coli AmpC beta-lactamase without detergent; 0.52% of 330,000 active; Potency, µM (series often up to 57.1 µM), inactives show top-dose activity change, negative = inhibition, actives largely listed as inhibitors; P00811; AmpC nitrocefin hydrolysis, absorbance 480 nm, 0.0001% Triton;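 note: plate controls were no compound for no effect and no enzyme for full effect; nearly all actives have a fitted effect of over 20% in size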
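AmpC (5.3 nM in the dispensed reagent) in 20 mM phosphate pH 7.0 with 0.01% (detergent screen) or 0.0001% Triton X-100 was preincubated with compounds for 15 min at room temperature. Nitrocefin was then added from an 800 uM solution, and hydrolysis was followed at 480 nm.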
FMDV inh = antivirals against foot and mouth disease virus | FMDV antiviral cell-based qHTS | Potency, µM (doses to about 57.9 µM), without a hit: at the top dose activity change, negative = inhibition, most hits filed as inhibitors | 1.2% of 410,000 active | AID 1159524; calls by dose curve; tested in HEK293T cells; note: read-out not given here; nearly all actives have a fitted effect of over 45% in size
AMA1 RON2 block = disrupts binding of P. falciparum AMA1 to RON2 | AlphaScreen AMA1-biotinylated RON2 peptide binding | Potency, µM (doses to about 58.2 µM), for the others: at the highest dose activity change, negative = inhibition, usual class: inhibitors | 0.2% of 360,000 active;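 note: 0% = vehicle wells and -100% = peptide control; nearly all actives have a fitted effect of over 45% in size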
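AMA1 (3D7) with his tag at 25 nM final met compounds first, then biotinylated RON2 peptide at 25 nM; detection used donor plus acceptor beads, 10 µg/mL apiece, read by AlphaScreen after 30 min at room temperature.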
Sm TGR inh = S. mansoni TGR enzyme inhibition; Q962Y6; 3% of 360,000 active; Potency, µM (top dose mostly 114 µM), without a hit: at the highest dose activity change, negative = inhibition, most hits filed as inhibitors; AID 485364; purified TGR, DTNB reduction, TNB absorbance 405 nm; note: nearly all actives have a fitted effect of over 60% in size
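TGR 20 nM + NADPH 100 uM (dispensed conc.), cpd preinc 15 min RT; start with NADPH (500 uM addition) then DTNB (15 mM addition). Kinetic TNB absorbance, 405 nm filter. Four-parameter Hill fit across titration.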
An asterisk follows results filed as active; ? = inconclusive; / = no result given; [ ] = remark or other dose. An excerpt weighted towards active compounds, which were near 4.1% of everything screened. Unless noted, calls come from the whole dose curve; as a rule, active = well fitted curve in the direction sought with a large enough effect; inconclusive = small, poorly fitted or top-dose-only effect, or another doubt; inactive = no such curve, though single readings can be large; an effect the other way counts as inactive or inconclusive. Unless noted, % is set by controls: 0 for no effect and ±100 for the full control effect; potency is the fitted concentration of half-maximal effect.

SMILES | AmpC detergent | AmpC no deterg | FMDV inh | AMA1 RON2 block | Sm TGR inh
Cc1ccc(CN(C)c2nc(-c3cccnc3)nc3ccccc23)o1 | -4.0% | -9.5% | -29.1% | -5.9% | 39.8µM*
CSC(=S)NN=C(C)c1cccc(C)n1 | / | / | 5.3% | -14.1% | /
COc1ccc(CNC(=O)c2cnc3sc(N4CCC(C)CC4)nn3c2=O)c(OC)c1 | 3.0% | / | -35.7% | / | 9.1%
CCN1CCN(C(=O)C2c3cc(OC)c(OC)cc3C(=O)N(C)C2c2ccc(SC)cc2)CC1 (stereo not drawn) | ? | 138.3% | -19.4% | 6.9% | -0.3%
CCN1C(Nc2ccccc2)=NC[C@@H]1Cc1ccccc1 | ? | -30.0% | -5.7% | 18.3% | 25.1µM*
COc1cccc(OC)c1C(=O)Nc1cc(Cl)ccc1N1CCOCC1 | -0.5% | 9.6% | 6.6% | -19.1% | -12.5%
FC(F)(F)c1cnc(NNC(=S)Nc2cccnc2)c(Cl)c1 | 5.0% | -26.8% | -21.7% | 92.5% | -9.3%
Cc1cc(Cl)ccc1NC(=O)c1cc(S(=O)(=O)N2CCOCC2)cn1C | 3.4% | / | -5.4% | / | 4.1%
Cc1cc(C(=O)NCCc2ccc(Cl)cc2)c2c(C)nn(-c3cccc(F)c3)c2n1 | 3.1% | / | 6.2% | / | 15.7%
COc1ccc(C(=O)Nc2ccccc2SCc2cc(=O)c3cccc(C)c3[nH]2)cc1 | 19.4% | / | 81.5% | / | -0.1%
Cc1cccc(-c2nc(S(=O)(=O)c3ccccc3)c(N3CCOCC3)o2)c1 | -1.3% | 10.0% | -7.4% | -18.5% | 44.7µM*
CN(CC1COc2ccccc2O1)c1nc(-c2cccnc2)nc2ccccc12 (stereo not drawn) | ? | 31.4% | 25.1µM* | 11.3% | 3.5%
CC1(C(=O)NCc2ccccc2)CSCC(=O)N1C1CCN(Cc2ccccc2)CC1 (stereo not drawn) | / | / | -2.8% | 11.7% | /
C=CCOc1cccc(C2C(C(=O)c3ccc(C)o3)=C(O)C(=O)N2CCN(C)C)c1 (stereo not drawn) | ? | -5.1% | -9.3% | 17.2% | 35.5µM*
CCN1C(=O)[C@H]2[C@@H](c3ccc(-c4ccc(F)cc4)c(OC)c3)N[C@@](C)(C(=O)OC)[C@H]2C1=O | -6.2% | 160.9% | 0.0% | -1.3% | 15.8µM*
COc1ccc(NS(=O)(=O)c2cccc(NC(=O)c3ccc(Cl)nc3)c2)cc1 | -12.3% | -53.3% | 31.6µM* | 1.2% | 17.0%
C=C1C(=O)OC2C=C(CO)CCC=C(CO)CC(OC(=O)C(C)C)C12 (stereo not drawn) | / | / | 39.8µM* | 17.5% | /
S=C(Nc1cccnc1)Nc1ccccc1Br | -4.1% | -9.9% | 15.2% | -15.4% | 6.31µM*
CCC1CCCCN1CC(=O)c1c(C)[nH]c2cc(C)ccc12 (stereo not drawn) | -2.7% | -9.7% | -7.9% | -4.5% | 44.7µM*
Cc1ccc(O)c(CNc2ccccn2)c1 | ? | -28.8% | 55.9% | -14.9% | 1.9%
Cc1cc(C)c(NC(=O)CN2C(=O)C3(SCC(=O)N3c3ccc(F)cc3)c3ccccc32)c(C)c1 (stereo not drawn) | 0.4% | / | -23.5% | / | -3.3%
Nn1c(SCc2ccccc2)nc2c(cnn2-c2ccccc2)c1=O | -11.0% | -14.2% | 22.3% | 69.5% | /
O=C(N/N=C/c1ccc(-c2ccc([N+](=O)[O-])cc2)o1)C(O)c1ccccc1 (stereo not drawn) | -5.9% | -32.6% | -5.5% | 30.1% | -24.1%
Cc1ccccc1Nc1nc(N)nc(CSc2nc3ccccc3c(=O)n2CCCO)n1 | ? | 91.7% | -5.7% | 10.7% | 3.3%
COC(=O)COc1ccc(/C=C2\C(=O)NC(=S)N(c3ccc(C)cc3)C2=O)cc1OC | ? | 16.4% | -27.3% | 2.2% | 12.6µM*
SMILES | AmpC detergent | AmpC no deterg | FMDV inh | AMA1 RON2 block | Sm TGR inh
COC(=O)CN1C(=O)CSc2ccc(S(=O)(=O)Nc3ccc(C(C)=O)cc3)cc21 | -2.0% | / | 78.6% | / | 10.2%
O=[N+]([O-])c1cc(C(F)(F)F)ccc1NC1CCN(Cc2ccccc2)C1 (stereo not drawn) | 5.0% | 67.4% | -8.0% | -26.0% | -26.3%
c1ccc(-c2csc3ncnc(NCCN4CCOCC4)c23)cc1 | -1.7% | 43.3% | 22.4µM* | -13.8% | 3.0%
Cc1cc(C)c(S(=O)(=O)N/N=C/c2ccc([N+](=O)[O-])o2)c(C)c1 | ? | -20.5% | -16.6% | 1.1% | 7.08µM*
CC1(C)CCN2CCC(C)(C)c3c(O)ccc1c32 | 4.3% | -8.2% | ? | ? | 2.82µM*
COC(=O)c1nc(NC(=O)C(C)(C)C)n[nH]1 | -1.4% | -11.8% | / | 1.5% | 31.6µM*
CC(C)N1CCc2c(sc(NC(=O)c3ccc(S(=O)(=O)N4CCOCC4)cc3)c2C#N)C1 | -8.2% | 10.3% | -10.6% | 0.9% | 44.7µM*
CC1(C)CC(=O)C(CC2=C(O)CC(C)(C)CC2=O)=C(O)C1 | -4.5% | -11.3% | ? | 5.7% | 2.82µM*
COc1cccc(C2(CC(=O)N3CCC(c4nc5ccccc5o4)CC3)CC(=O)N(C)C2=O)c1 (stereo not drawn) | / | / | 25.0% | / | /
O=C(NNc1ccc(O)cc1)c1ccc(Br)cc1 | 1.4% | -20.7% | 5.2% | 17.8% | 22.4µM*
CC(=O)c1ccc(OCc2cc(C(=O)N3CC[C@@H]4CCCC[C@H]4C3)no2)cc1 | 1.3% | 94.0% | -8.1% | -18.7% | 12.6µM*
COc1ccccc1N1C(=O)c2cccnc2C1=O | 6.0% | -1.8% | -1.2% | 20.6% | 56.2µM*
Cc1ccc(S(=O)(=O)/N=C2\C=C(Nc3ccc(O)cc3)C(=O)c3ccccc32)cc1 | / | -13.5% | 10µM* | 20µM* | /
Cc1sc2nc(CN3CCOCC3)nc(Oc3ccc(NC(=O)c4ccco4)cc3)c2c1C | ? | 200.0% | -1.9% | 0.1% | 28.2µM*
CCOc1ccc(CN(C)c2nc(-c3cccnc3)nc3ccccc23)cc1OC | -8.6% | 143.2% | 25.1µM* | -23.3% | 1.3%
CCCc1nn2c(=O)cc(COC(=O)c3cccc(NC(=O)COc4ccccc4C)c3)nc2s1 | 18.2% | / | 14.1µM* | / | 6.3%
O=C(O)c1cc(-c2ccc(/C=C3\NC(=O)N(c4ccccc4)C3=O)o2)ccc1Cl | 10.0% | -39.5% | 5.6% | -2.7% | 50.1µM*
CCn1nnc2cc(C(=O)Nc3cc(C)ccc3C)ccc21 | 2.7% | / | -5.1% | / | 7.0%
COc1ccc(NC(=O)C2CCC(C(C)(C)C)CC2)cc1S(=O)(=O)N1CCCCC1 (stereo not drawn) | -6.7% | -27.2% | 17.8µM* | -7.6% | 0.2%
O=C(O)c1ccccc1-c1ccc(C=C2C(=O)N(c3ccccc3)C(=S)N(c3ccccc3)C2=O)o1 | ? | -54.4% | 16.1% | -14.7% | 8.91µM*
COc1cccc(CN(C)C(=O)c2cnn(-c3ncc4c(n3)-c3ccccc3CCC4)c2C)c1 | / | / | -28.9% | / | /
COc1ccc(-c2ccc(C(=O)NCc3ccc(N4CCN(C)CC4)cc3)c3occc23)c(C)c1 | / | / | 16.1% | 15.8µM* | /
COc1ccccc1-c1c(C)nn2c(N3CCN(c4cccc(Cl)c4)CC3)cc(C)nc12 | -3.9% | / | -20.0% | / | 0.8%

Compound activity as filed in PubChem.
